# Assay results from PubChem BioAssay AID2501 (Southern Research Specialized Biocontainment Screening …, 2010).
# Among all 2,200 compounds or so, about 1,200 (55%) were called active. Cut-off not given; nearly all actives show IC50 up to about 92 µM. So high a share suggests a set chosen from earlier hits. This is one part of the list.
# Assay: counter assay for TAg ATPase ADP read-out – biochemical, ADP-Hunter, fluorescence, counter-screen (AID 2501);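 further: purified T antigen ATPase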;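 on inhibition: 0% = enzyme with vehicle and 100% = reference inhibitor wells; higher means more inhibition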
# Details: series mostly up to 100 µM; inhibition: at the top concentration
Compound,inhibition,IC50
COc1cc([N+](=O)[O-])cc(/C=N/NC(=O)CC#N)c1O,-12.9% (inactive),
CC(/C=N/n1c(-c2n[nH]c3c2CCC3)n[nH]c1=S)=C\c1ccco1,,49 µM (active)
O=c1oc2c3c4c(cc2s1)CCCN4CCC3,17.1% (inactive),
COc1ccccc1N1CCN(/N=C/c2ccc(O)c(O)c2)CC1,,5.45 µM (active)
CCOc1ccc(N2Nc3n[nH]c(N)c3N2)cc1,,5.65 µM (active)
Cc1c(N=C2C=C(Br)C(=O)C(Br)=C2)c(=O)n(-c2ccccc2)n1C,,50.9 µM (active)
O=C(O)c1ccc(NS(=O)(=O)c2ccc3c(c2)C2C=CCC2C(c2ccccc2F)N3)cc1 (centres undefined),24.8% (inactive),
O=c1c2c3c(sc2n2c(=S)[nH]nc2n1-c1ccccc1)CCC3,,18.4 µM (active)
C/C(=N/NC(=O)c1cc(O)c(O)c(O)c1)c1ccc([N+](=O)[O-])cc1,25.1% (inactive),
CCN1CCC[C@H]1CNC(=O)c1c(O)c(Cl)cc(Cl)c1OC,12.9% (inactive),
O=C(N/N=C/c1ccc(O)cc1O)/C(=C/c1ccccc1)CCO,,11.2 µM (active)
O=C(O)c1ccccc1C(=O)NC1=NN(c2ccccc2)CC1,,12.1 µM (active)
COc1cccc(C=Nc2ccc(N3CCOCC3)cc2)c1O,,5.29 µM (active)
NC(=O)N/N=C/c1ccc(N2CCOCC2)s1,,10.7 µM (active)
COC/C=C/C1=CC2=CC(=O)C(C)(OC(=O)CCC(=O)OC)C(=O)C2=CO1 (centres undefined),2.78% (inactive),
Cc1cc2ccccc2n1CCNC(=O)COc1ccc2ccccc2c1,-19.9% (inactive),
COCc1cc(=O)n2[nH]c(-c3ccsc3-n3c(C)ccc3C)cc2n1,-28.4% (inactive),
Oc1ccc(N2CCN(C(=S)NCCc3ccccc3)CC2)cc1,,3.15 µM (active)
CCN(CCNC(=O)C1CCCN(Cc2nc(-c3ccc(OC)cc3)oc2C)C1)c1ccccc1 (centres undefined),21.4% (inactive),
CCCCCCN=C(C)c1ccccc1O,-32.1% (inactive),
Cc1cc2c(Nc3ccc(O)cc3)ncnc2s1,,3.61 µM (active)
O=C(O)CN1C(=O)/C(=C/c2ccc(N3CCCCC3)o2)SC1=S,,38.4 µM (active)
COc1cccc(CC2(CO)CCCN(Cc3sc(N4CCCC4)nc3Cl)C2)c1 (centres undefined),-4.63% (inactive),
N#Cc1c(-c2ccccc2)nc(SCC(=O)N2c3ccccc3Sc3ccccc32)[nH]c1=O,-1.42% (inactive),
Cc1ccc2cc3c(N)[nH]nc3nc2c1,,6.56 µM (active)
CN1CSC2=C(C#N)C(c3cccc(OCc4ccccc4)c3)CC(=O)N2C1 (centres undefined),,21.8 µM (active)

Compound,inhibition,IC50
COc1ccc2c(c1OC)C(=O)N1c3ccccc3N=C(c3ccc([N+](=O)[O-])cc3)CC21 (centres undefined),-23.3% (inactive),
O=C1CCCC(O)=C1N=Nc1ccc(C(=O)O)cc1,-21.8% (inactive),
CCOC(=O)N1CCN(c2ccc(O)cc2)CC1,,4.16 µM (active)
O=C1CC(c2ccc(O)c(O)c2)Oc2cc(O)cc(O)c21 (centres undefined),,4.23 µM (active)
CCCc1cc(=O)[nH]c(Nc2ccc(O)cc2)n1,,3.17 µM (active)
Cc1cc(NC(=O)c2noc3c2CCCCC3)no1,-7.35% (inactive),
CCNC(=O)NC(=O)C(C)OC(=O)c1cc(S(=O)(=O)N2CCCCCC2)ccc1OC (centres undefined),8.91% (inactive),
O=C(O)Cc1nn(Cc2ccc(Cl)cc2)c(=O)c2ccccc12,-11% (inactive),
CCC(C)(C)n1nnnc1C(c1ccc2ncccc2c1)N1CCN(c2ccc(O)cc2)CC1 (centres undefined),,5.17 µM (active)
CCOc1cc(/C=N\NC(=O)Cn2nnc3ccccc32)ccc1O,,5.43 µM (active)
COc1cc(/C=N/NC(=O)CNc2n[nH]c(=O)[nH]c2=O)ccc1O,,2.93 µM (active)
CN(C)c1ccc(NC(=O)COC(=O)Cn2nnc3ccccc32)cc1,,4.51 µM (active)
CN1CCc2cccc3c2[C@@H]1Cc1ccc(O)c(O)c1-3,-223% (inactive),
COc1ccc2[nH]c3c(=O)n(CCCCC(=O)NCCN4CCCC4)c(=S)[nH]c3c2c1,,6.28 µM (active)
O=C(NN1C(=O)/C(=C/c2cc([N+](=O)[O-])ccc2O)SC1=S)c1ccccc1O,-3.7% (inactive),
COc1ccc(C(C)=O)cc1COC(=O)CCNS(=O)(=O)c1ccc(C(C)=O)cc1,-1.69% (inactive),
COc1cc(/C=C/C(=O)OCC(=O)Nc2ccc(S(N)(=O)=O)cc2)ccc1O,,12.2 µM (active)
O=C1NC(C(=O)O)=CC(c2ccc([N+](=O)[O-])cc2)N1 (centres undefined),-6.48% (inactive),
COc1cc(/C=N/NC(=O)CC2C(=O)NN=C2C)ccc1O (centres undefined),,5.63 µM (active)
O=C(Nc1ccc(O)cc1)C1CC=CCC1 (centres undefined),,6.87 µM (active)
O=C1C2C3C=CC(CC3)C2C(=O)N1/N=C/c1ccc(O)c(O)c1 (centres undefined),,5.65 µM (active)
COc1ccc(Nc2ccc(OC)cc2)cc1,,11.3 µM (active)
CCN(CC)c1ccc(/C=C2\C(=O)N(c3nnc(C)c(=O)[nH]3)N=C2C)cc1,-5.16% (inactive),
Cc1ccc(OC(=S)Nc2ccc(O)cc2)cc1,,7.84 µM (active)
CN(C)c1ccc(NC(=O)COC(=O)CCC(=O)c2ccc(F)cc2)cc1,,4.64 µM (active)
Cc1ccc2nsnc2c1NS(=O)(=O)c1c(C)ccc2nsnc12,-23.3% (inactive),

Compound,inhibition,IC50
COCCCOc1ccnc(CS(=O)c2nc3ccccc3[nH]2)c1C (centres undefined),28.1% (inactive),
O=C(CCc1ccc(O)c(O)c1)NNC(=S)Nc1ccc(Br)cc1Cl,,19.5 µM (active)
Cc1oc(-c2cccs2)nc1CN1CCN(C(C)C)C(CCO)C1 (centres undefined),-11.3% (inactive),
Cc1nc2ncccn2c1-c1csc(Nc2ccc(N(C)C)cc2)n1,,7.2 µM (active)
O=C(c1ccc(CNS(=O)(=O)c2ccccc2)cc1)N1CCN(Cc2ccccc2)CC1,19.2% (inactive),
COc1ccc(-c2nc(O)c3cnccn23)cc1,,6.67 µM (active)
CC(c1ccncn1)N(C)Cc1nc(Cc2ccccc2F)no1 (centres undefined),-33.4% (inactive),
O=C(N/N=C/c1ccc(OC(=O)c2ccco2)cc1)c1ccc[n+]([O-])c1,,41.7 µM (active)
COCCNC(=S)N/N=C(\C)c1ccc(O)cc1,,3.77 µM (active)
O=c1oc2cc(O)ccc2c2ccccc12,,8.47 µM (active)
Oc1cc(O)cc(/C=C/c2ccc(O)c(O)c2)c1,21.8% [at 50 µM] (inactive),
COc1ccc(C2CC(=O)N3CN(c4ccccc4F)CSC3=C2C#N)cc1OC (centres undefined),27.1% (inactive),
COc1cc(/C=N/NC(=O)c2cnccn2)ccc1O,,3.09 µM (active)
O=C1NN(c2ccccc2)C(=O)/C1=C/c1ccc(-c2ccc(C(=O)O)cc2)o1,,13.4 µM (active)
COc1cccc(C(=O)Nc2ccc3c(c2)n(C)c(=O)n3C)c1,,12.6 µM (active)
Cc1c(Br)c(=O)oc2c(Br)c(O)c(O)cc12,,25.2 µM (active)
CCOc1cc(/C=C2\NC(=S)N(c3c(C)n(C)n(-c4ccccc4)c3=O)C2=O)ccc1O,,3.07 µM (active)
CSc1nnc(-c2ccco2)c(-c2ccco2)n1,-17.9% (inactive),
CCSC1(SCC)N=C(N)C2(C#N)C(c3ccc(OC)c(OC)c3OC)C12C#N (centres undefined),,96.4 µM (active)
Cc1nnc(N/N=C/c2c(O)n(-c3cccc(C(F)(F)F)c3)c(=O)c3ccccc23)[nH]c1=O,,8.07 µM (active)
O=c1c2c([N+](=O)[O-])cc([N+](=O)[O-])cc2sn1Cc1ccccc1,,77.3 µM (active)
CC(OC(=O)c1ccccc1C(=O)N(C)c1ccccc1)C(=O)Nc1ccc(C(N)=O)cc1 (centres undefined),14.8% (inactive),
COc1ccc(CNS(=O)(=O)c2ccc(F)c(C(=O)Nc3ccc(OC)cc3)c2)cc1,4.99% (inactive),
COc1ccc(C(=O)N/N=C/c2ccc(OC)c(CN3CCc4cc(OC)c(OC)cc4C3C)c2)cc1 (centres undefined),7.43% (inactive),
CCOC(=O)c1cc(NC(=O)c2cccnc2)ccn1,-20.6% (inactive),
CCC(=O)NC(C)C(c1cccs1)N1CCN(c2ccccc2)CC1 (centres undefined),1.69% (inactive),

Compound,inhibition,IC50
COc1cccc(CNC(=O)Cc2ccc(Br)cc2)c1,4.92% (inactive),
COc1ccc(/C=N/NC(=O)c2ccc(Br)cc2)cc1CN1CCOCC1,,13 µM (active)
CCOC(=O)N1CCC(NC(=O)c2cnn3c2NC(c2ccco2)CC3C(F)(F)F)CC1 (centres undefined),12.3% (inactive),
Cc1cccc(C(=O)NCC(=O)OCC(=O)c2ccc(Cl)s2)c1,-37% (inactive),
O=S(=O)(c1cccs1)N1CN(CC2CCCO2)c2nc3ccccc3nc21 (centres undefined),12.7% (inactive),
COC(=O)/C=C/C(=O)Nc1ccc(O)c(Cl)c1,,6.19 µM (active)
CC1(C)C(/C=C/C=C/C=C/C=C2\N(CCCCS(=O)(=O)O)c3ccc4ccccc4c3C2(C)C)=[N+](CCCCS(=O)(=O)[O-])c2ccc3ccccc3c21,,10.5 µM (active)
Cn1c2ccccc2c2nnc(SCC(=O)Nc3cccc(C(=O)O)c3)nc21,-13.3% (inactive),
Oc1ccc(N2CCN(C(c3ccccn3)c3nnnn3C3CCCC3)CC2)cc1 (centres undefined),,3.68 µM (active)
O=C(O)c1ccc(-n2c(-c3cc(-c4ccco4)[nH]n3)n[nH]c2=S)cc1,27.3% (inactive),
CC(=O)Oc1c(/C=C(\C#N)C(N)=O)[nH]c2ccccc12,,27.2 µM (active)
COc1ccc(N2CCC(CNC(=S)Nc3c(C)cccc3C)C2)cc1 (centres undefined),,7.45 µM (active)
COc1cc(/C=N/Nc2nc(=O)[nH]nc2C)ccc1O,,6.46 µM (active)
CC(C)C(=O)Nc1ccc(O)c(-c2csc(N)n2)c1,,10.3 µM (active)
N#C/C(=C/c1ccc(O)c(O)c1)c1nc2ccccc2[nH]1,,5.71 µM (active)
CCOC(=O)CN(C(=O)CSc1nnc2c(n1)[nH]c1ccccc12)c1ccccc1,-20.1% (inactive),
COc1ccc2c(c1)-c1nc(/N=C/c3ccc(O)c(OC)c3)sc1CC2,,3.97 µM (active)
CCOC(=O)C1CCN(c2nc(N)c3c(N)nc(SCC(=O)O)cc3c2C#N)CC1,17.8% (inactive),
O=c1c2ccccc2[nH]c2ccc(O)cc12,,5.13 µM (active)
CCS(=O)(=O)c1ncc(Cl)c(C(=O)Nc2ccc(S(=O)(=O)N3CCC(C)CC3)cc2)n1,-17.6% (inactive),
Cc1cc(C)nc(SCc2cc(=O)c(OC(=O)c3ccc(S(=O)(=O)N4CCCC4)cc3)co2)n1,7.74% (inactive),
Oc1ccc(Nc2nc(N3CCCC3)c3ccccc3n2)cc1,,4.06 µM (active)
O=C(OCn1nnc2ccccc2c1=O)c1ccc(O)cc1,-20.6% (inactive),
COc1ccccc1NC(=O)c1c([N+](=O)[O-])cnn1C,-9.19% (inactive),
CCn1c(=O)n(CC)c2cc(N)ccc21,,4.09 µM (active)
O=[N+]([O-])c1ccc(-[n+]2ccc3ccccc3c2)c([N+](=O)[O-])c1,-11.3% (inactive),
